# Screens deposited in PubChem by National Center for Advancing Translational Sciences (NCATS).
# This excerpt belongs to a sample that is enriched for hits.
# L3MBTL1 inh: L3MBTL1 (human) inhibition; Potency, µM (titrated, usually from 57.1 µM), inactives show at the top dose activity, negative = inhibition, most hits filed as inhibitors; AlphaScreen L3MBTL1–H3K9me1 peptide binding; 230,000 compounds, 0.66% hits; Q9Y468; AID 485360; active = well fitted inhibition curve with a large enough effect; inconclusive = small, poorly fitted or top-dose-only effect; inactive = no such curve, though single readings can be large or run the other way; note: potency is the fitted concentration of half-maximal effect; nearly all actives have a fitted effect of over 60% in size
#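 First, the protein-peptide complex forms for 30 min at room temperature (L3MBTL1 50 nM, biotinylated H3K9me1 peptide 75 nM). Next, compounds are pin-transferred and incubated 30 min. Finally, AlphaScreen beads are added and read after 30 min.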
# Six1-Eya2 inh: inhibitors of human Six1/Eya2 interaction; Q15475+O00167; AlphaScreen GST-Six1/His-Eya2 binding, biochemical; active compounds read low; activity change, % (no concentration beside the values); 360,000 compounds, 0.56% hits; AID 651725
# Target sequence (O00167 whole entry, looked up): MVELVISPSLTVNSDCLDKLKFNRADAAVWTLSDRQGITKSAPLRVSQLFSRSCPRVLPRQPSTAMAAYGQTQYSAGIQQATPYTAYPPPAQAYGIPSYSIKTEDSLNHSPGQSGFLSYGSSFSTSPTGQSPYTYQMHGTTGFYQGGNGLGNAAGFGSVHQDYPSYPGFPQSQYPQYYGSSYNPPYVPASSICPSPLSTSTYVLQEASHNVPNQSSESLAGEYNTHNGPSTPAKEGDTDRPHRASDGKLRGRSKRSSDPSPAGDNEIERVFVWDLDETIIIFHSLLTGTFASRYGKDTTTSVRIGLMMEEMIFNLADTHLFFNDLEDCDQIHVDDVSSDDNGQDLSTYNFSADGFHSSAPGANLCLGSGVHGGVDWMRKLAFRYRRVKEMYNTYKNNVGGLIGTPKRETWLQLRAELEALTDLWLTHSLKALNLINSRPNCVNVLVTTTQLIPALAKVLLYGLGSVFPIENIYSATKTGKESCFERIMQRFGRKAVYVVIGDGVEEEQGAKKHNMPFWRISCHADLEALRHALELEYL
# Target sequence (Q15475 whole entry, looked up): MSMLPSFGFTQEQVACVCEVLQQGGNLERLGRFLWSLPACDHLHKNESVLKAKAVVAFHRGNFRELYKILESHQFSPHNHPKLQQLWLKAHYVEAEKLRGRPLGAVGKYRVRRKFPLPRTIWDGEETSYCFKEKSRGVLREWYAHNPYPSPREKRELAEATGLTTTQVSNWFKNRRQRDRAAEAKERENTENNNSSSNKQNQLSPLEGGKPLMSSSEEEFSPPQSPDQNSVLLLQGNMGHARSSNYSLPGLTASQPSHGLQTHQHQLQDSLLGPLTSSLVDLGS
#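 GST-Six1 + His-Eya2 (5X stock: 250/500 nM); Tris pH 8.0, 300 mM NaCl, 0.05% BSA, 0.02% Tween 20; GSH donor/Ni acceptor beads; 1 h 37 °C dark; AlphaScreen readout.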
# CtBP-E1A inh: inhibitors of CtBP/E1A interaction | 340,000 compounds, 0.49% hits | AID 651724 | activity change, % (concentration not given with the values) | AlphaScreen GST-E1A/His-CtBP binding, 1536-well; active compounds read low
#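 AlphaScreen with 125 nM GST-E1A and 125 nM His-CtBP (5X stocks) in Tris pH 8.0, 300 mM NaCl, BSA, Tween 20, TCEP. Compounds preincubated 2 h at 37 deg C, then glutathione donor/nickel acceptor beads added for 1 h at 37 deg C in dark.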
# KDM4E inh: inhibitors of human JMJD2E histone demethylase. B2RXH2. JMJD2E catalytic domain, FDH-coupled NADH fluorescence (FDH is formaldehyde dehydrogenase). Potency, µM (titrated, usually from 57.1 µM), for inactives: at the top dose activity change, negative = inhibition, actives largely listed as inhibitors. 230,000 compounds, 1.6% hits; active = well fitted inhibition curve with a large enough effect, not every such curve was filed as active; inconclusive = small, poorly fitted or top-dose-only effect, or another doubt; inactive = no such curve, though single readings can be large or run the other way;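 note: potency is the fitted concentration of half-maximal effect; 0% = wells with enzyme and -100% = buffer wells without enzyme; nearly all actives have a fitted effect of over 50% in size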
# Numbers without * were called inactive; ? = inconclusive; . = no result given; ! = a repeat was not active; [ ] = another dose, or the depositor's remark. Cut-off read from the data, not from the text of the source, unless noted: active = activity change below about -65%; inconclusive = mostly about -30% to -63%; inactive = weaker than that. Unless noted, % is set by controls: 0 for no effect and ±100 for the full control effect.
SMILES,L3MBTL1 inh,Six1-Eya2 inh,CtBP-E1A inh,KDM4E inh
CCN(CC(=O)Nc1c(F)cccc1F)C(=O)Cc1ccc(S(=O)(=O)N2CCOCC2)s1,10.5%,-1.1,5.1,.
O=C(CN1C(=O)NC2(CCCCC2)C1=O)N1CCN(S(=O)(=O)c2cccc([N+](=O)[O-])c2)CC1,0.2%,0.9,2.5,.
Cc1cc(C(=O)COC(=O)/C=C/c2cccc(Br)c2)c(C)n1C,-7.8%,?,-65.9*,.
O=C(NCCCN1CCN(CCCNC(=O)c2cc([N+](=O)[O-])ccc2Cl)CC1)c1cc([N+](=O)[O-])ccc1Cl,-8.0%,-8.2,-14.5,-0.5%
Cc1nc2c(C(=O)NCc3ccc4c(c3)OCO4)c[nH]n2c(=O)c1Cl,6.9%,-25.7,?,?
CCCN1C(=O)S/C(=C/c2ccc(N3CCOCC3)o2)C1=O,17.4%,2.5,-0.8,8.91µM*
CC1(OC(=O)CCc2ccccc2)C(=O)C=C2C=C(c3ccc(C#N)cc3)N(C3CCCC3)C=C2C1=O (stereo not drawn),.,-14.8,-16.8,20µM*
NC[C@@H]1O[C@H](c2ccccc2)Cc2c1ccc(O)c2O,.,.,.,15.8µM*
O=C(Oc1ccc2ccccc2c1)c1cncc(Br)c1,.,5.1,-4.5,1.6%
COCC1=Cc2cc3c(cc2C(C(C(=O)OC)C(=O)OC)N1C(=O)OC)OCO3 (stereo not drawn),.,.,.,5.5%
COc1ccc(CC(N)c2csc(Nc3ccccn3)n2)cc1 (stereo not drawn),.,-88.1*,-91.7*,.
COC(=O)c1cccc(-n2c(CCC(=O)O)ccc2-c2cccs2)c1,-13.5%,1.1,0.1,25.1µM*
COC(=O)C1=C(C(=O)OC)[C@@H]2Nc3ccccc3[C@@]23C[C@@H](C(=O)OC)N(S(=O)(=O)c2c(C)noc2C)C3=N1,.,.,.,3.0%[11.4 µM]
O=C(CSc1n[nH]c(-c2ccccn2)n1)Nc1ccccc1,.,-95.0*,-101.0*,.
CCN(Cc1ccccc1)S(=O)(=O)c1ccc(C(=O)Nc2nnc(C3CC3)o2)cc1,-14.3%,-1.2,-20.5,14.1µM*
NCCNCCNCCN,?,-84.3*,-93.3*,99.2%
C=CCc1cccc(/C=N/NC(=O)C(C)Nc2ccc(C)cc2)c1O (stereo not drawn),-14.9%,-4.6,-15.0,?
Cc1cc(NC(=O)CSc2nnc(CNC(=O)c3cccc(C(F)(F)F)c3)o2)no1,.,-72.2*,-78.4*,.
c1ccc(N=NC2=NN(c3ccccc3)CS2)cc1,.,-76.9*,?,.
COc1cccc(CNC(=O)c2c[nH]n3c(=O)c(Cl)c(C)nc23)c1,-5.6%,-83.7*,-75.8*,?
COc1ccc2ccccc2c1-c1c(OC)ccc2ccccc12,.,.,.,-5.1%
COc1ccc2c(c1)O[C@H](c1ccc3c(c1)OCO3)[C@@H](OC(=O)NCCc1ccc(OC)c(OC)c1)C2=O,.,.,.,-4.8%
O=C(COC(=O)c1ccc([N+](=O)[O-])s1)NC(=O)NCc1ccccc1,11.2µM*,-2.8,-12.1,1.1%
CCOC(=O)c1c(C)[nH]c(C)c1C(=O)COc1ncnc2cc([N+](=O)[O-])ccc12,-17.0%,-76.2*,-69.8*,-9.6%
O=C(OC1Cc2c(O)cc(O)cc2OC1c1cc(O)c(O)c(O)c1-c1c(C2Oc3cc(O)cc(O)c3CC2O)cc(O)c(O)c1O)c1cc(O)c(O)c(O)c1 (stereo not drawn),.,.,.,8.91µM*
SMILES,L3MBTL1 inh,Six1-Eya2 inh,CtBP-E1A inh,KDM4E inh
CN(C)c1cccc2c1C(=O)c1ccccc1C2=O,25.1µM*,-85.7*,-85.1*,-1.9%
Cc1oc2cc3oc(=O)c(CC(=O)O)c(C)c3cc2c1-c1ccccc1,.,11.0,.,.
CC(C)CCn1c(O)c(N=Nc2ccccn2)c2ccccc21,-6.0%,15.6,12.2,-16.7%
CN1/C(=C\C(=S)NC(=O)c2ccccc2Cl)C(C)(C)c2ccccc21,?,?,-28.3,-3.1%
COc1ccc(CCC(=O)Nc2cc(S(=O)(=O)N3CCOCC3)ccc2OC(C)C)cc1,-1.6%,4.5,-0.1,.
O=C(CSc1cccc2cccnc12)Nc1cc(C(=O)O)cc(C(=O)O)c1,-4.5%,?,-83.3*,.
Cc1c(CCC(=O)O)c(=O)oc2c(C)c3occ(-c4ccc(Cl)cc4)c3cc12,.,-86.3*,-80.6*,.
CC1=CC(=O)C2C(C)(C)CCC[C@@]2(C)[C@@]1(O)CCc1ccoc1 (stereo partly drawn),.,.,.,1.4%
Cc1nn2c(-c3ccc(S(=O)(=O)N4CCN(CCO)CC4)o3)nnc2c2ccccc12,.,?,-74.5*,.
COc1ccccc1NC(=O)c1nn(C)cc1Br,-2.0%,20.6,0.0,-1.3%
CCc1ccc(-c2cc(C)no2)cc1S(=O)(=O)N1CCN(c2ccccc2)CC1,.,-18.2,-17.1,.
COc1ccccc1C(=O)NC(=O)COC(=O)C1(C)CC1(Cl)Cl (stereo not drawn),3.1%,11.9,-2.8,.
O=C(COc1ccc(S(=O)(=O)N2CCCC2)cc1)Nc1ccc2c(c1)OCCO2,-0.2%,-1.5,11.1,-1.1%
COc1ccc(N=Nc2ccc(O)c3ncccc23)cc1,.,-86.1*,.,?
COC(=O)c1cc(NC(=O)c2cccc(C(F)(F)F)c2)c(=O)oc1C/C=N/OCc1cccc(Cl)c1Cl,.,-7.4,-3.3,20µM*
C=CC[C@@](C(C)=O)(C(=O)OC)C(NC(=O)OC)c1ccccc1 (stereo partly drawn),.,.,.,1.3%
O=C(Nc1cc(Cl)ccc1Cl)c1noc2c1CCCC2,.,-1.7,8.9,-23.2%
CCOC(=O)C[N+](C)(C)CCOC1CC2CCC1(C)C2(C)C (stereo not drawn),1.9%,-2.9,-1.3,17.8µM*
COc1cccc(-c2cnc3c(NC=O)cc(-c4ccc(O)c(OC)c4)cn23)c1,.,?,-71.2*,.
Cc1nc2ccccn2c1-c1csc(Nc2cccc(C(=O)O)c2)n1,.,?,-71.4*,.
CCN(CC)c1ccc(/C=N/Nc2nc3ccccc3[nH]2)c(O)c1,.,0.0,?,15.8µM*
c1ccc(-c2cn(C[C@H]3CC[C@H](Cn4cc(-c5ccccn5)nn4)O3)nn2)nc1,0.282µM*,-91.7*,-90.2*,.
O=C(O)c1cccc(N2C(=O)c3cc([N+](=O)[O-])cc4cc([N+](=O)[O-])cc(c34)C2=O)c1,31.6µM*,-74.8*,-68.3*,.
C[C@@H](O)CCC[C@H](O)/C=C/[C@@H]1[C@@H](C/C=C\CCCC(=O)O)[C@@H](O)C[C@H]1O,.,.,.,14.3%
Cc1c(O[C@@H]2O[C@H](CO)[C@@H](O)[C@H](O)[C@H]2O)c(CO)c(O[C@@H]2O[C@H](CO)[C@@H](O)[C@H](O)[C@H]2O)c2c1O[C@@H](c1ccccc1)C[C@@H]2O,-4.6%,-9.3,-18.8,.
CC(C)(C)NC(=O)C(c1ccc(F)cc1)N(Cc1ccco1)C(=O)CCC(=O)Nc1nccs1 (stereo not drawn),.,-1.2,-4.6,.
CCCC[C@@H]1C[C@H]1C(NC(=O)c1cccs1)c1ccc(-c2ccccc2)cc1 (stereo partly drawn),.,.,.,-5.9%
COc1ccc(OC)c(/C=N/c2oc(-c3ccco3)c(-c3ccco3)c2C#N)c1,25.1µM*,-26.6,-18.2,?
